# Measurements taken from PubChem BioAssay.
# Values without a mark were called inactive. The list shows a part of the results. Active and inactive are the calls of the source. Unless noted, no stated cut-off is given here; in the data, active means inhibition above about 42%; inactive means the rest.
# How the values were obtained:
# [1] = StAR promoter reporter inhibitors, counter-screen for LRH-1 inverse agonist project, cell-based, luminescence, high throughput (AID 651611; in the data active means inhibition above about 28%); settings: StAR promoter luciferase reporter counterscreen, at 3.6 µM, hits give high values
# [2] = target: Nuclear receptor subfamily 5 group A member 2 (Homo sapiens) (UniProt O00482); test: LRH-1 (NR5A2) inverse agonists, retest, confirmation, cell-based, luminescence (AID 651613); settings: cell-based LRH-1 luciferase reporter, inverse agonism; at 3.6 µM; hits give high values;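 further: HEK293T cells co-transfected with LRH-1 and StAR promoter luciferase reporter; 0% = vehicle wells and 100% = parental cells lacking receptor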
# [3] = target: Steroidogenic factor 1 (Homo sapiens) (UniProt Q13285); test: SF1 (NR5A1) inverse agonists, counter-screen for LRH-1 inverse agonist project, cell-based, luminescence, high throughput (AID 651614; in the data active means inhibition above about 44%;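 further: cells cotransfected with StAR promoter reporter and SF1 expression vector; 0% = vehicle on cells with receptor and 100% = vehicle on cells lacking receptor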); settings: cell-based SF1 luciferase reporter, at 3.6 µM, hits give high values
# [4] = VP16 transactivation reporter inhibitors, counter-screen for LRH-1 inverse agonist project, cell-based, luminescence, high throughput (AID 651615; in the data active means inhibition above about 33%); settings: Gal4-VP16 luciferase reporter cells, at 3.6 µM, hits give high values
# [5] = test system: transactivating tegument protein VP16 (Human herpesvirus 1); test: VP16 transactivation reporter inhibitors, counter-screen for SRC2 inhibitor project, cell-based, luminescence, single concentration (AID 652007; in the data active means inhibition above about 36%); settings: cell-based VP16 transactivation luciferase reporter, at 8.9 µM, hits give high values
# [6] = target: Nuclear receptor coactivator 2 (Homo sapiens) (UniProt Q15596); test: SRC2 coactivator transcriptional activity inhibitors, confirmation, cell-based, luminescence, HEK293, triplicate (AID 652008;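 active means mean inhibition above 46.5%, the solvent-only control mean plus 3 SD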;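 further: 0% = DMSO-treated cells and 100% = Gossypol at 36 µM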); settings: HEK293 GAL4-SRC2 luciferase reporter, at 8.9 µM, hits give high values
# [7] = growth loss of phage-infected RecBCD+ E. coli, confirmation, RecBCD inhibitor project, absorbance, E. coli V66, T4 gene 2 phage (AID 651982;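 active means mean inhibition over triplicates exceeding the hit threshold derived in the original primary screen, cut at about 11% in these data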); settings: E. coli V66 + T4 2- phage, growth OD; at 11.9 µM; hits give high values
# [8] = E. coli viability inhibition, counter-screen for RecBCD inhibitor project, absorbance, high throughput (AID 651983; in the data active means inhibition above about 20%;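 further: E. coli strain V66 grown with compound alone and no phage infection; 0% = bacteria with DMSO vehicle only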); settings: absorbance (OD) growth, at 11.9 µM, hits give high values
# [9] = growth loss of phage-infected AddAB-carrying E. coli, confirmation, counter-screen for RecBCD inhibitor project, absorbance, E. coli V3065, T4 phage (AID 651984;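 active means mean inhibition above the solvent-only control wells' mean plus 3 SD, cut at about 22% in these data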;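 further: higher means less bacterial growth from phage killing when AddAB is blocked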); settings: E. coli expressing H. pylori AddAB + T4 phage, OD growth; at 11.9 µM; hits give high values; gene 2 mutant T4, recBCD-deleted host
# [10] = Gal4-VP16 luciferase reporter inhibitors, counter-screen for COUP-TFII antagonist project, cell-based, luminescence, HEK293 (AID 687007; in the data active means inhibition above about 13%); settings: at 8.5 µM, hits give high values
# [11] = target: COUP transcription factor 2 (Homo sapiens) (UniProt P24468); test: NR2F2 transcriptional activity inhibitors, confirmation, cell-based, luciferase reporter, HEK293, triplicate (AID 687008;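 active means mean inhibition over three repeats above a set limit taken from the earlier primary screen, cut at about 38% in these data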;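 further: 100% = cells given the luciferase reporter alone without the COUP-TF2 vector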); settings: HEK293 NGFI-A luciferase reporter, luminescence; at 8.5 µM; hits give high values
# COUP transcription factor 2 (Homo sapiens), sequence (P24468 whole entry, looked up): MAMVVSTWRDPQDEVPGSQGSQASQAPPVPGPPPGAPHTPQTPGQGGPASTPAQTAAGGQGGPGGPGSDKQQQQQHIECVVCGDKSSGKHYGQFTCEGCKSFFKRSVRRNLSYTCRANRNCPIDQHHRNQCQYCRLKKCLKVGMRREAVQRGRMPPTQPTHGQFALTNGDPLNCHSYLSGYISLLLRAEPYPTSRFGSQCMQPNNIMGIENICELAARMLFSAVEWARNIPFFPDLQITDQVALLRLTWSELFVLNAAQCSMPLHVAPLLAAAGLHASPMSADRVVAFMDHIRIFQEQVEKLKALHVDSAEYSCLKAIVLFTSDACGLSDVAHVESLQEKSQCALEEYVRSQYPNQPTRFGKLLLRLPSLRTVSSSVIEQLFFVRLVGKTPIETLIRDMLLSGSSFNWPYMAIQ
# Nuclear receptor subfamily 5 group A member 2 (Homo sapiens), sequence (O00482 whole entry, looked up): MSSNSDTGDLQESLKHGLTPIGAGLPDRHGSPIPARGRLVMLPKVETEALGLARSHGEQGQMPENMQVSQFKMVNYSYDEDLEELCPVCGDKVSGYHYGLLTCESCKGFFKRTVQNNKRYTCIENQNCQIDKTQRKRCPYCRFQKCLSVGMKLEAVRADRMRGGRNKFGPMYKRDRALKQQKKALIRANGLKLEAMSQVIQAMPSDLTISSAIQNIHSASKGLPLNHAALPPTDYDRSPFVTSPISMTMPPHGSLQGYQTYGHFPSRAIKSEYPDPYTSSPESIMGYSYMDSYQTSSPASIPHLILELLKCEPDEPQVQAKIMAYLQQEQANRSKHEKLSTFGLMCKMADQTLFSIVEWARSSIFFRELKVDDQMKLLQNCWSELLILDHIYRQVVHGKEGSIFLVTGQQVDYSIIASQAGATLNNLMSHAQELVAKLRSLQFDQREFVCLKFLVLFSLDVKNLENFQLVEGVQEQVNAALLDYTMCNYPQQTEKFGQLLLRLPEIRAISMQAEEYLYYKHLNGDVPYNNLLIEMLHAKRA
# Steroidogenic factor 1 (Homo sapiens), sequence (Q13285 whole entry, looked up, the tested form may be a part): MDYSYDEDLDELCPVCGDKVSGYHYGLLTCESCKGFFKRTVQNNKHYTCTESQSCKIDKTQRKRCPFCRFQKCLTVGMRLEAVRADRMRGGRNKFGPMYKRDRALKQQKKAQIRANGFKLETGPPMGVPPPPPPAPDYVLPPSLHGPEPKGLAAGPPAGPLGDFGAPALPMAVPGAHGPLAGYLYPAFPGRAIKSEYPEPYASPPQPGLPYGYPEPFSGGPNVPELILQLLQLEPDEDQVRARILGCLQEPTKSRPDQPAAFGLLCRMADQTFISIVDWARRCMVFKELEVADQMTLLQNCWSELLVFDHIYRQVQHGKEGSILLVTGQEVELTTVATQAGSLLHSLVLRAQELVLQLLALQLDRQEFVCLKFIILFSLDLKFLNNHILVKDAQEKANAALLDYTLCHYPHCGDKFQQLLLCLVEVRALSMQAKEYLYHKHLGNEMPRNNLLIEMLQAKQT
# Nuclear receptor coactivator 2 (Homo sapiens), sequence (Q15596 whole entry, looked up, the tested form may be a part): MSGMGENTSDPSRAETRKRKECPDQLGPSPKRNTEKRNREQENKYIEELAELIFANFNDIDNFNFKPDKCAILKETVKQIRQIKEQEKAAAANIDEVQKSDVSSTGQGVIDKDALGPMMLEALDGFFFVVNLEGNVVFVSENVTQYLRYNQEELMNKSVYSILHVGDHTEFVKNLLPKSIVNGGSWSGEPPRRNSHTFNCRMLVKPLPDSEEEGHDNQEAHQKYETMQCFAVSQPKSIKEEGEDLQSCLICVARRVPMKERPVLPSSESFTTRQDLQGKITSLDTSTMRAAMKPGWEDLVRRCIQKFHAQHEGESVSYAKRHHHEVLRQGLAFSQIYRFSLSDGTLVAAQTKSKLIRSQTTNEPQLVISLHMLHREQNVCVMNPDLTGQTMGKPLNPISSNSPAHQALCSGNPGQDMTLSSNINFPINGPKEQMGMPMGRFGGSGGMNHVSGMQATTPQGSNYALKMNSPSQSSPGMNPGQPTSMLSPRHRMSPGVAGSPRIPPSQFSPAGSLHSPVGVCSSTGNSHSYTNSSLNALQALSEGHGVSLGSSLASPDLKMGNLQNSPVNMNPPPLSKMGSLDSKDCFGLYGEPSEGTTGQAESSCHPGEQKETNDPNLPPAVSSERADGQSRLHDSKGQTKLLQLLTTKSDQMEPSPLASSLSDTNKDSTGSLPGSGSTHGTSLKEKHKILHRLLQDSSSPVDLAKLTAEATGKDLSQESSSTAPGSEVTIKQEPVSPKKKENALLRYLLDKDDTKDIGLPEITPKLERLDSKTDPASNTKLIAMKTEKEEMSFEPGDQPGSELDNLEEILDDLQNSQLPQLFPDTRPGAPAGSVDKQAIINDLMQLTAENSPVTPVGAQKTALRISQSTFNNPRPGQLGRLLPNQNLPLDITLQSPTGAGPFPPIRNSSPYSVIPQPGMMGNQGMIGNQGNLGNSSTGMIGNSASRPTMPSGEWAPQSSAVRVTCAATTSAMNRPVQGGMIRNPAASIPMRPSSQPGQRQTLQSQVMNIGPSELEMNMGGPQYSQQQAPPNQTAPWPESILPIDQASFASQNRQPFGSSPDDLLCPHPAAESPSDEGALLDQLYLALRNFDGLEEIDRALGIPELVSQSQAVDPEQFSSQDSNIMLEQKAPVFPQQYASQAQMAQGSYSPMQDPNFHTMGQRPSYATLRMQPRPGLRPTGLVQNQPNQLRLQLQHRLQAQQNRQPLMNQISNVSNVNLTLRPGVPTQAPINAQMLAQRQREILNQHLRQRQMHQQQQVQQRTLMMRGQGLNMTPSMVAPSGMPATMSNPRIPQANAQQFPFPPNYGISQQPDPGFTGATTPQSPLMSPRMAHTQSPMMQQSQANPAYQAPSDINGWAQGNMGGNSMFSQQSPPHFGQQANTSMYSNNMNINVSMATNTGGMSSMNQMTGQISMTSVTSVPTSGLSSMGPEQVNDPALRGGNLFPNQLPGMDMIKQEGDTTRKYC
smiles,measurement,setting,value
C=CC(=O)N1C/C(=C/c2ccc(Cl)cc2)C(=O)/C(=C\c2ccc(Cl)cc2)C1,inhibition,[1],17.8%
same,inhibition,[2],84.7% (active)
same,inhibition,[3],87.8% (active)
same,inhibition,[4],65.8% (active)
same,inhibition,[5],97% (active)
same,inhibition,[6],88.4% (active)
O=C(Nc1ccc(Cl)cc1)/C(=C/c1cccc(O)c1)c1nc2ccccc2s1,inhibition,[1],52% (active)
same,inhibition,[2],78.1% (active)
same,inhibition,[3],78.1% (active)
same,inhibition,[4],71.2% (active)
same,inhibition,[5],48.6% (active)
same,inhibition,[6],80.7% (active)
O=C(CCl)N(c1ccccc1)c1c[nH]c2ccccc12,inhibition,[1],62.4% (active)
same,inhibition,[2],55.8% (active)
same,inhibition,[3],38.5%
same,inhibition,[4],18.8%
same,inhibition,[5],21.6%
same,inhibition,[6],17.9%
CCN(Cc1ccc(OC)c(F)c1)C(=O)CCl,inhibition,[1],31.7% (active)
same,inhibition,[2],78.7% (active)
same,inhibition,[3],73.3% (active)
same,inhibition,[4],21.3%
same,inhibition,[5],31.8%
same,inhibition,[6],49.5% (active)
C=CCNC(=O)CSc1nc2sc(C)c(C)c2c(=O)[nH]1,inhibition,[7],-1.59%
same,inhibition,[8],-0.91%
same,inhibition,[9],-2.04%
CCNC(=S)N(CCc1c(C)[nH]c2ccc(C)cc12)Cc1ccco1,inhibition,[7],-0.28%
same,inhibition,[8],-0.24%
same,inhibition,[9],-0.97%
Cc1ccc(NC(=O)C2=C(c3ccccc3)S(=O)(=O)CCS2(=O)=O)cc1,inhibition,[1],11%
same,inhibition,[2],-4.23%
same,inhibition,[3],30.3%
same,inhibition,[4],48.5% (active)
same,inhibition,[5],92.8% (active)
same,inhibition,[6],96.9% (active)
COC(=O)c1ccc(OCC2c3cc(OC)c(OC)cc3CCN2C(=O)c2ccco2)cc1 (stereo unspecified),inhibition,[2],52.8% (active)
same,inhibition,[3],53% (active)
Cc1ccc(NC(=O)Nc2nnc(-c3ccncc3)s2)cc1,inhibition,[7],2.33%
same,inhibition,[8],3.97%
same,inhibition,[9],9.8%
Cc1ccc(-c2cnc(C(O)c3cc(Cl)cc(Cl)c3)[nH]2)cc1 (stereo unspecified),inhibition,[7],12.2% (active)
same,inhibition,[8],16.9%
same,inhibition,[9],16.9%
O=C1c2ccccc2C2=Nc3ccccc3SC(c3ccccc3F)C12 (stereo unspecified),inhibition,[7],8.51%
same,inhibition,[8],8.52%
same,inhibition,[9],3.38%
S=C(NCC1COc2ccccc2O1)Nc1ccc(Br)cc1 (stereo unspecified),inhibition,[7],4.21%
same,inhibition,[8],5.21%
same,inhibition,[9],6.67%
CCN1CCN(c2nc(Nc3cc(OC)ccc3OC)nc(Nc3cc(OC)ccc3OC)n2)CC1,inhibition,[7],-0.69%
same,inhibition,[8],-0.86%
same,inhibition,[9],-2.43%
O=C(N/N=C/c1ccc([N+](=O)[O-])o1)c1ccc(O)cc1,inhibition,[2],78.3% (active)
same,inhibition,[3],69% (active)
CCn1cc(C(=O)NCCO)c(=O)c2cc(F)c(N3CCN(C)CC3)cc21,inhibition,[7],103% (active)
same,inhibition,[8],104% (active)
same,inhibition,[9],104% (active)
CCN(CC)CCC(=O)N1C/C(=C/c2ccccc2)C(=O)/C(=C\c2ccccc2)C1,inhibition,[1],57.8% (active)
same,inhibition,[2],84.4% (active)
same,inhibition,[3],86.8% (active)
same,inhibition,[4],76.2% (active)
same,inhibition,[5],84.8% (active)
same,inhibition,[6],23.6%
O=C1C=CC2(C=C1)O[C@H](Cc1ccccc1)[C@@H](Cc1ccccc1)O2,inhibition,[1],37% (active)
same,inhibition,[2],83.4% (active)
same,inhibition,[3],73.2% (active)
same,inhibition,[4],72.5% (active)
same,inhibition,[5],94.4% (active)
same,inhibition,[6],63.8% (active)
CC(C)(C)C(=O)Nc1c(Br)c(C2CC2)nn1-c1ccccc1,inhibition,[7],-0.86%
same,inhibition,[8],-0.19%
same,inhibition,[9],0.42%
C=CCn1c(=O)c(C(=O)NCc2ccc3c(c2)OCO3)c(O)c2ccccc21,inhibition,[7],4.97%
same,inhibition,[8],6.78%
same,inhibition,[9],6.71%
CN(C)c1ccc2nc3ccc(=[N+](C)C)cc-3sc2c1,inhibition,[2],59.9% (active)
same,inhibition,[3],66.7% (active)
same,inhibition,[4],52.9% (active)
CC(=O)Nc1ccc(NC(=O)CSc2nnc(-c3ccco3)n2Cc2ccco2)cc1,inhibition,[2],58.2% (active)
same,inhibition,[3],59.9% (active)
CCc1cc(-c2nnn(CCC3COCCO3)c2CC)ccc1-c1cn(Cc2ccc3ccccc3c2)nn1 (stereo unspecified),inhibition,[1],0.97%
same,inhibition,[2],34.7%
same,inhibition,[3],42.3%
same,inhibition,[4],39.4% (active)
same,inhibition,[10],-21.8%
same,inhibition,[11],42% (active)
COc1cccc(C(O)c2ncc(-c3ccc4ccccc4c3)[nH]2)c1 (stereo unspecified),inhibition,[7],7.6%
same,inhibition,[8],10.9%
same,inhibition,[9],13.4%
CNC(=O)c1cc(Oc2ccc(NC(=O)Nc3ccc(Cl)c(C(F)(F)F)c3)cc2)ccn1,inhibition,[2],63.7% (active)
same,inhibition,[3],69% (active)
same,inhibition,[5],29.9%
same,inhibition,[6],58.7% (active)
COc1ccc(/C=C/C(=O)O)cc1O,inhibition,[1],1.72%
same,inhibition,[4],2.63%
